Measured values taken from publication PMC7883291.

How the values were obtained:
Assay in all cases: cross-link between two proteins; cross-linking mass spectrometry
[1] = target: Acyl carrier protein, mitochondrial (UniProt P52505)
[2] = target: NADH dehydrogenase [ubiquinone] 1 beta subcomplex subunit 11, mitochondrial (UniProt Q8HXG5)
[3] = target: T1, Cytochrome b-c1 complex subunit 2, mitochondrial (UniProt P23004)
T1 sequence: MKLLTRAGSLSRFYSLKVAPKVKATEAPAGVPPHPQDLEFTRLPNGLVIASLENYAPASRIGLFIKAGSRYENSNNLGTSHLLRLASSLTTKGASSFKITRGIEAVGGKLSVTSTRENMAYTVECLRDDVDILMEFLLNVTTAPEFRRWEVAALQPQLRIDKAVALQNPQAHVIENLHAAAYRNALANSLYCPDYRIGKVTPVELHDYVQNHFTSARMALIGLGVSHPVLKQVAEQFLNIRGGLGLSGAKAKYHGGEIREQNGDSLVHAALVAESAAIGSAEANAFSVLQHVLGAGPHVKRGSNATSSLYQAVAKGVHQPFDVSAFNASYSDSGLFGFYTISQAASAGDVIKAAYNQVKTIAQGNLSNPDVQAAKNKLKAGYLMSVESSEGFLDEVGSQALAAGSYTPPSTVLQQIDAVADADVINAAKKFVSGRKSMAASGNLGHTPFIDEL

[4] = target: NADH dehydrogenase [ubiquinone] 1 alpha subcomplex subunit 9, mitochondrial (UniProt P34943)
Sequence of NADH dehydrogenase [ubiquinone] 1 alpha subcomplex subunit 9, mitochondrial (P34943 whole entry, one chain of several): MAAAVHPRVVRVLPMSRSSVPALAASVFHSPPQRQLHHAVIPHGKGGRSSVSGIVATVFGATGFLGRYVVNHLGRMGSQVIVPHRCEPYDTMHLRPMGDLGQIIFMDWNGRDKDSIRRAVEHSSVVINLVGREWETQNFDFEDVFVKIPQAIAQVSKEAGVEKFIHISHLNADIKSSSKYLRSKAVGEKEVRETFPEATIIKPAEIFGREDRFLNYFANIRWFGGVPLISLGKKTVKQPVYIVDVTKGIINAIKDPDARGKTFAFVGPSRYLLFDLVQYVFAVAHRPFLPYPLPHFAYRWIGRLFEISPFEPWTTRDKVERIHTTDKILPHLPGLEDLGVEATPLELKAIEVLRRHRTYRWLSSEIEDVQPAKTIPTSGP

Sequence of NADH dehydrogenase [ubiquinone] 1 beta subcomplex subunit 11, mitochondrial (Q8HXG5 whole entry, one chain of several): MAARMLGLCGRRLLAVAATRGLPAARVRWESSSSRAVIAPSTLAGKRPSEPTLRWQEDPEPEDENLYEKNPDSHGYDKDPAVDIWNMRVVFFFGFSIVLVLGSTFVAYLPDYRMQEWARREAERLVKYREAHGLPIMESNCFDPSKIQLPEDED

G5E543
listed as a hit [1]: yes | listed as a hit [2]: yes

A0A3Q1MBD7
listed as a hit [3]: yes

A8WFQ0
listed as a hit [4]: yes
